# Measured values published in PubChem BioAssay (EPA / NIEHS).
# Active and inactive are the calls of the source. Rule for the calls: active = hit-call score of the fitted dose curve at least 0.9, where 1 is the maximum; inactive = score below 0.9.
# Experiment: CCTE_Shafer_MEA_acute_per_network_burst_spike_number_std: CCTE's Neural Acute Assay for Standard Deviation of Number of Spikes in a Network Burst, Shafer Lab (AID 2284020);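 note: fitted for decrease in spike-number SD versus DMSO so actives lower it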
# Description: CCTE_Shafer_MEA_acute assay is conducted using Axion Biosystems 48 well microelectrode array (MEA) plates and Maestro recording system. Each well of the MEA plate contains a grid of 16 microelectrodes embedded in the culture surface. Electrically active cells, such as neurons, can be cultured over the electrodes, and electrical activity in these cells can be recorded extracellularly. The spontaneous firing of neurons is captured from each electrode on a microsecond timescale providing both temporally and spatially precise data. […] The CCTE_Shafer_MEA_acute assay uses primary cultures of rat cortical neurons. As these cultures mature over time, neural networks develop functional activity and form cohesive networks in which electrical activity can be highly coordinated. Baseline 40-minute recordings are made on days post-plating 13 or 15, followed by a secondary 40-minute recording after chemical exposure.CCTE_Shafer_MEA_acute_per_network_burst_spike_number_std is a component of the CCTE_Shafer_MEA_acute assay. It measures the standard deviation of the number of spikes (action potential firings) in a network burst (temporally-clustered group of spikes across multiple electrodes) during a recording in a microelectrode array (MEA) using Axion Biosystems Maestro 768 channel amplifier with the AxIS adaptive spike detector. The recordings before and after chemical treatment are used to calculate a percent change in the standard deviation of the number of spikes in network bursts in each well.Data from the assay component CCTE_Shafer_MEA_acute_burst_spike_number_std was analyzed into 1 assay endpoint. This assay endpoint, CCTE_Shafer_MEA_acute_burst_spike_number_std, was analyzed in the negative analysis fitting direction relative to DMSO as the negative control and baseline of activity. Using a type of functional reporter, gain or loss-of-signal activity can be used to understand electrical activity.
# Spontaneous activity in the cortical cultures was recorded using an Axion Biosystems Maestro 768 channel amplifier and Axion Integrated Studios (AxIS) v1.8 (or later) software. The amplifier recorded from all channels simultaneously (gain = 1200 x; sampling rate = 12.5 kHz/channel): raw signals were filtered with a Butterworth band-pass filter (300-5000 Hz), which filters out slower local field potentials leaving only fast potentials, i.e., "spikes", arising from extracellular currents associated with action potentials (Pine 2006; Wheeler and Nam 2011). On-line spike detection of filtered signals was conducted with the AxIS adaptive spike detector, using a threshold of 8x the root mean squared (rms) noise on each channel. Any electrodes with rms noise levels greater than 5 uV were grounded (e.g., no data were recorded). Once grounded, an electrode was grounded for the duration of the experiment. All recordings were conducted at 37 C. Wells were deemed usable if on the day of the exposure >/= 10 electrodes were active (defined as >/= 5 spikes/min). On DIV 13 or 15, a minimum of three wells from one cortical culture preparation were treated with each compound (0.03-40 uM). Prior to recording baseline activity, each mwMEA plate was placed in the Maestro at 37 C and allowed to sit for 20 min while firing rates stabilized. Baseline activity (40 min) was recorded before the addition of each compound. An additional 40 min of spontaneous activity was recorded in the presence of each compound. Changes in network parameters relative to baseline were assessed following compound treatment.
SMILES,outcome,AC50
CC(C)(C)CC(C)(C)c1ccc(O)cc1,inactive,–
O=C1C2(Cl)C3(Cl)C4(Cl)C(Cl)(Cl)C5(Cl)C3(Cl)C1(Cl)C5(Cl)C24Cl (centres undefined),–,9.39 µM (active)
CCCCCCCCc1ccc(O)cc1,inactive,–
CC(C)(c1ccccc1)c1ccc(O)c(C(C)(C)c2ccccc2)c1,inactive,–
CC(=O)OC(c1ccccc1)C(Cl)(Cl)Cl (centres undefined),inactive,–
CCOP(=S)(OCC)SCSP(=S)(OCC)OCC,–,20 µM (active)
CCC(C)(C)c1ccc(O)c(C(C)(C)CC)c1,–,6.52 µM (active)
O=C(Nc1ccc2[nH]ccc2c1)c1cc2cc(F)ccc2n1Cc1cccc(F)c1,inactive,–
CCN1CCC2(CC1)COc1cc3c(cc12)N(C(=O)c1ccc(-c2ccc(-c4nnc(C)o4)cc2C)cc1)CC3,–,30.1 µM (active)
C[C@]12CCC(=O)C[C@@H]1CC[C@@H]1[C@@H]2CC[C@]2(C)[C@@H](O)CC[C@@H]12,inactive,–
O=C(O)C(F)(F)C(F)(F)C(F)(F)C(F)(F)C(F)(F)C(F)(F)C(F)(F)C(F)(F)C(F)(F)C(F)(F)F,inactive,–
CC(=O)[O][Hg][c]1ccccc1,–,0.844 µM (active)
O=C(O)C(Cl)(Cl)Cl,inactive,–
CC(C)(C)c1cc(O)ccc1O,–,20 µM (active)
CC(C)(OO)c1ccccc1,inactive,–
COC(=O)Cc1ccccc1,inactive,–
ClC1(Cl)C2(Cl)C3(Cl)C4(Cl)C(Cl)(Cl)C5(Cl)C3(Cl)C1(Cl)C5(Cl)C24Cl (centres undefined),inactive,–
CCC(=O)C(CC(C)N(C)C)(c1ccccc1)c1ccccc1 (centres undefined),inactive,–
C=C(C)C(=O)[O][Sn]([CH2]CCC)([CH2]CCC)[CH2]CCC,–,0.0933 µM (active)
